For 63 sequences, binding signal results are on record in paper PMC7819943, “Rice protein-binding microarrays: a tool to detect cis-acting elements near promoter regions in rice”.

In all, about 68,000 sequences were measured (“fluorescence intensity (a.u.)”: median about 9,100, highest 2% from about 16,000 on). The list comes from a sample in which the highest values are over-represented; it also holds similar and randomly drawn sequences.

OsWRKY34, sequence (Q0JBA9 entry or part of it): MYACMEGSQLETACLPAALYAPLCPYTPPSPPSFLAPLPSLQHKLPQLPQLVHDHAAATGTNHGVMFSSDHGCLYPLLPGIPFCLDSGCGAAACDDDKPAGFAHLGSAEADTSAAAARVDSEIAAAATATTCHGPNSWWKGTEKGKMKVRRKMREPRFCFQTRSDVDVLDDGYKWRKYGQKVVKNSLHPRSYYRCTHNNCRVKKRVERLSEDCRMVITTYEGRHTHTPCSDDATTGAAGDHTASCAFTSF

In this assay the target is OsWRKY34 (Oryza sativa, UniProt Q0JBA9 1-250). The experiment in a line: protein-binding microarray (RPBM); PBS, 2% BSA, 51.3 ng/ul salmon testes DNA, 50 uM zinc acetate, 200 nM TF, 25 C, 1 h; high values mean tight binding. To be noted: protein: recombinant; tags: N-terminal polyhistidine and DsRed monomer fusion (pET32a); label: CyDye5-dUTP incorporated in the synthesized complementary strand; 3' TTTTT single-stranded linker to array surface; dsDNA, one strand shown. A digest of the protocol:
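Polyhistidine-tagged DsRed fusions of transcription factors, joined at the N-terminus, were expressed in E. coli BL21-CodonPlus and isolated on Ni–NTA. They were incubated at 200 nM for 1 h at 25 °C on a custom Agilent array, double-stranded and BSA-blocked, in PBS with 2% BSA, salmon testes DNA and 50 µM zinc acetate. The binding signal is per-feature fluorescence intensity (arbitrary units) read on an Axon 4000B scanner after washing.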
For “GGAGGGAGTAGTATATTGGGGATTTTCAGTTGGGTCTGGGCGGAGTCACCTAGTGCAG”, the binding signal was 14200 fluorescence intensity (a.u.). “GTCTCACTCTCCCAATCCGCCTCGGCCCGAGCGCGCGCGCCGGAGTCACCTAGTGCAG”: the binding signal was 9530 fluorescence intensity (a.u.). Under “TAATTTTTATAGGCCTGTTCATATTTTCTACCGTTGATTTCGGAGTCACCTAGTGCAG” stands 10300 fluorescence intensity (a.u.). Under “CACCTCCCCGCCCACCATTCCCACTTTCGCCCACACACACCGGAGTCACCTAGTGCAG” stands 9570 fluorescence intensity (a.u.); under “TTGTGAGTGTGTATGTGTTTATGGTGTGTAATTTTTTTTACGGAGTCACCTAGTGCAG”, 9320 fluorescence intensity (a.u.). On to “AGCCAACCACACACAATGAACCATACCACAGTTACCACAGCGGAGTCACCTAGTGCAG”, for which the binding signal is 10100 fluorescence intensity (a.u.). As to “GCATCACTATTCACTCCATGTTCTCTCTTCCTACTCTCCACGGAGTCACCTAGTGCAG”, the binding signal was 8250 fluorescence intensity (a.u.).

As to “CTCCTGCCTGGGTTTGGTTTGGTTTGGCTTTGCTTCTTCCCGGAGTCACCTAGTGCAG”, the binding signal was 36800 fluorescence intensity (a.u.). Under “CATGGCCTAGTTGGGGTGTTGCGTATGTAATTTATCTGTCCGGAGTCACCTAGTGCAG” stands 8100 fluorescence intensity (a.u.); under “GATTTAGAGTTGGAGTCAGTCGGTTTGACCAGCCACATGCCGGAGTCACCTAGTGCAG”, 8690 fluorescence intensity (a.u.).

Turning to “GGTTGTGTTCTTGTTGGCGAGGAGGAGAGAGGGGTGGGGTCGGAGTCACCTAGTGCAG”, the binding signal was 14700 fluorescence intensity (a.u.). Under “CTGTTCCATTTCTCCTTGTTGCATCAGTAACTCCAAACCACGGAGTCACCTAGTGCAG” stands 12200 fluorescence intensity (a.u.); under “TCTCTCTTTTTTTAAGCACCTTTTCTGCCTTTTTTCTTTTCGGAGTCACCTAGTGCAG”, 12200 fluorescence intensity (a.u.); under “CTTGGGGAAGGCGGCGGGTGTCGGGGAGGGCGAGGGTATCCGGAGTCACCTAGTGCAG”, 18000 fluorescence intensity (a.u.). The result for “GTTATGTTAGGTCTGGTTTTTTGGCTGTAGCAGCAGCAGTCGGAGTCACCTAGTGCAG” reads 8510 fluorescence intensity (a.u.); that for “CTACATCTTCTCTCGCTATCTCTCTCTGTACTCTCTCTCTCGGAGTCACCTAGTGCAG”, 11400 fluorescence intensity (a.u.).

Consider “GCTGCACAGCTAGTCAACACAAGCTAGTCAAACCGTTGACCGGAGTCACCTAGTGCAG”, for which the binding signal is 19200 fluorescence intensity (a.u.). Under “GCTGGGTTTGTGGGTTTTCTCATAAGTTTAATCTCTATATCGGAGTCACCTAGTGCAG” stands 17400 fluorescence intensity (a.u.); under “TTCTTCTTTTCTTTTTTTTTTGTTTTCTTCTCATTCTTCTCGGAGTCACCTAGTGCAG”, 10100 fluorescence intensity (a.u.); under “GCCTTTTCTTGACTCGGTGGTGGGAGGGGAATTTTCGTGACGGAGTCACCTAGTGCAG”, 27000 fluorescence intensity (a.u.). The result for “CATGTCCAACGTTTGACCATTTGCCTTATTTAAAATTTTTCGGAGTCACCTAGTGCAG” reads 9250 fluorescence intensity (a.u.); that for “AATTTCGGAAGGGTTGGTTTAGGCAGTAATATTCTCCATTCGGAGTCACCTAGTGCAG”, 8280 fluorescence intensity (a.u.).

“TCTAGATTTATCCCCATTTTTGGCTGGGCCTTCTATTTAACGGAGTCACCTAGTGCAG”: the binding signal was 8720 fluorescence intensity (a.u.). As for “TGGTGGCGGCGGTGGCAGTGGTGGTGTTGGGATTGGGGTACGGAGTCACCTAGTGCAG”, the binding signal is 9230 fluorescence intensity (a.u.).

Consider “TCGTTTCTTTGCCAGCTGCGCATCCATTCAGCCGGTCGTACGGAGTCACCTAGTGCAG”, for which the binding signal was 12700 fluorescence intensity (a.u.). The result for “ACCACTTAATCTTTATCTTTGTTAGATTCATTACTACTATCGGAGTCACCTAGTGCAG” reads 8310 fluorescence intensity (a.u.).

“CCTGCTATTGTACCTGCTCTAAGCCAGCTATAACCATATACGGAGTCACCTAGTGCAG”: the binding signal is 8170 fluorescence intensity (a.u.). As for “ACGCGGCCGCCGAGCTGGACTCCTCATCCCCAGCTTCGCTCGGAGTCACCTAGTGCAG”, the binding signal is 8600 fluorescence intensity (a.u.). The result for “TTATACTTTCTCTTTTTTTCACGTGTATATTTTCTAAACCCGGAGTCACCTAGTGCAG” reads 9610 fluorescence intensity (a.u.). The result for “GTTTCATCTTCTTGTGGGCTTTTCTGGTGAACTCAATTCACGGAGTCACCTAGTGCAG” reads 8250 fluorescence intensity (a.u.); that for “TCGTTTGGTTGGCGGGAGTTTTAAGAGGGATTAGGAGTTTCGGAGTCACCTAGTGCAG”, 9020 fluorescence intensity (a.u.); that for “TCAGTCTGTACACGCCTACACCAGAGTCCAGTGGTCCTAACGGAGTCACCTAGTGCAG”, 8100 fluorescence intensity (a.u.). The result for “TACTGCCTCTCTCTGACCCCATTGACCAACTCCGTTGACCCGGAGTCACCTAGTGCAG” reads 15800 fluorescence intensity (a.u.).

Take “AGAATCTGACGTTTTATTTCTGAAACTTTCTTTGCATGCACGGAGTCACCTAGTGCAG”: the binding signal is 8030 fluorescence intensity (a.u.). Under “GGAATATTCTCACATCTCAGCCATCCATTTTCCATCTCAACGGAGTCACCTAGTGCAG” stands 9090 fluorescence intensity (a.u.); under “GATTCCTTCCTTTTGTTTTTGGGCCGAATTCTCCTTCTTTCGGAGTCACCTAGTGCAG”, 13000 fluorescence intensity (a.u.); under “TTGTCATCCTCGCCACCTCATTCTTTCTTTCTTTCATCTCCGGAGTCACCTAGTGCAG”, 12900 fluorescence intensity (a.u.). Regarding “AACAGTTGACGCAGGTGGCAGAGTTGCTAGTTCTTGCCCTCGGAGTCACCTAGTGCAG”, the binding signal is 61500 fluorescence intensity (a.u.). Under “GACGTGGCTATGGGTGGGCGTTGCGAGCCGGCATTTTATACGGAGTCACCTAGTGCAG” stands 16400 fluorescence intensity (a.u.); under “TATTAGTGGTATATATCCCTATCAGTCATTCTGCTTGCTTCGGAGTCACCTAGTGCAG”, 9260 fluorescence intensity (a.u.); under “ACTTTTTTTCTCAATCTGTGCTCTTTCACGTGTTTGACTTCGGAGTCACCTAGTGCAG”, 11400 fluorescence intensity (a.u.).

As for “CCGGTATTGATGTGTTCCCCAAGCCAAAAAAAAAAAGAAGCGGAGTCACCTAGTGCAG”, the binding signal is 64800 fluorescence intensity (a.u.).

For “TCTTATATGTTATGCAAGTATGTTTCTATCTCGTATCTTCCGGAGTCACCTAGTGCAG”, the binding signal was 16500 fluorescence intensity (a.u.). Under “GTCTCGGTCTTTTCGATCTCGGTCTTTTCGGTTCGGTCTTCGGAGTCACCTAGTGCAG” stands 9340 fluorescence intensity (a.u.); under “TAATGACTTATCCTGCGGTGAAAAATCTTCATCTTCGTATCGGAGTCACCTAGTGCAG”, 8160 fluorescence intensity (a.u.).

In the case of “GGCGGCGGCGGCGGCGGTGGTGGTGAGGAGGAGGAGGAGGCGGAGTCACCTAGTGCAG”, the binding signal is 10700 fluorescence intensity (a.u.). The result for “CCTATTCTAACACTGACGGGTGGGTCTCACAGGGTGACTCCGGAGTCACCTAGTGCAG” reads 16900 fluorescence intensity (a.u.). Under “CCCTCCCCTCTGCTTCCGTTCCCTTGGGTTGGGTTGTGTTCGGAGTCACCTAGTGCAG” stands 8480 fluorescence intensity (a.u.); under “GCTCTCATGGCCTCACACACCGCGCCATTGCCATCGTTTCCGGAGTCACCTAGTGCAG”, 17000 fluorescence intensity (a.u.). Under “TCTTACTCTCTCCATCCCAAAATGTTTGACGCCGTTGACTCGGAGTCACCTAGTGCAG” stands 13400 fluorescence intensity (a.u.); under “ACATGCAACAGTGTGTCGTGCTTGTATTTCTGTTATCTGACGGAGTCACCTAGTGCAG”, 8660 fluorescence intensity (a.u.); under “CGTTTGACCGTTCGTCTTATTTGAAAATTTTTTATGCTTACGGAGTCACCTAGTGCAG”, 10100 fluorescence intensity (a.u.).

With “TGATGCCGTTGACTTTTTCTCATATGTTTGACCATTCGTCCGGAGTCACCTAGTGCAG”, the binding signal was 44800 fluorescence intensity (a.u.). The result for “ATCACGTCGCCTCGTTTCTTGCCTCGCCGCTCGTTGCTCGCGGAGTCACCTAGTGCAG” reads 12200 fluorescence intensity (a.u.); that for “TCCCACCCGTTTTTATTTTTCTCGGTGGTTAACTTATCTTCGGAGTCACCTAGTGCAG”, 8170 fluorescence intensity (a.u.). Consider “TAAATGTTTAACGTTGTTGACTTTTTTAAACATGTTTGACCGGAGTCACCTAGTGCAG”, for which the binding signal is 13500 fluorescence intensity (a.u.). Under “AATTCGTACTTTTTCCTTTGTGTTTTGTCTATCTTAAATTCGGAGTCACCTAGTGCAG” stands 14300 fluorescence intensity (a.u.).

Consider “CTGTTGTGTTGTGTTGTAATATGATTATGTGGGTGCTTATCGGAGTCACCTAGTGCAG”, for which the binding signal is 8390 fluorescence intensity (a.u.). The result for “CCACTTTAGATCCCAAATTATATATGGTCGAGTTCTTTTCCGGAGTCACCTAGTGCAG” reads 9470 fluorescence intensity (a.u.). Under “CAAGCTGTTACTTTCTTGGTGGGCTTCTGTGTGCTTTATTCGGAGTCACCTAGTGCAG” stands 9940 fluorescence intensity (a.u.); under “TCTCGGGCCGAAACGGTCAACGCGTTTACCGGTGGCATAACGGAGTCACCTAGTGCAG”, 17500 fluorescence intensity (a.u.); under “AAATTTAGGTGGAGGGGTGTGGGCGGTTTCGTGCAAAAATCGGAGTCACCTAGTGCAG”, 19100 fluorescence intensity (a.u.). The result for “CAAGTCACGTATAAAATATTAATCATGTTTTATCATCTAACGGAGTCACCTAGTGCAG” reads 8050 fluorescence intensity (a.u.).
